In PubChem BioAssay:
Values without a mark were called inactive. The rule behind the calls is not given here.

The compounds below were run against Pantothenate synthetase (Mycobacterium tuberculosis (strain ATCC 25618 / H37Rv)) (UniProt P9WIL5) (assay: Recombinant Mtb pantothenate synthetase (PanC) inhibitors, coupled enzyme, confirmatory (AID 375;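 note: 0% = full reaction with vehicle and 100% = no enzyme background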)). Conditions: coupled enzyme assay; at 10 µM, stronger effect = higher value.
Pantothenate synthetase (Mycobacterium tuberculosis (strain ATCC 25618 / H37Rv)), sequence (P9WIL5 whole entry, looked up): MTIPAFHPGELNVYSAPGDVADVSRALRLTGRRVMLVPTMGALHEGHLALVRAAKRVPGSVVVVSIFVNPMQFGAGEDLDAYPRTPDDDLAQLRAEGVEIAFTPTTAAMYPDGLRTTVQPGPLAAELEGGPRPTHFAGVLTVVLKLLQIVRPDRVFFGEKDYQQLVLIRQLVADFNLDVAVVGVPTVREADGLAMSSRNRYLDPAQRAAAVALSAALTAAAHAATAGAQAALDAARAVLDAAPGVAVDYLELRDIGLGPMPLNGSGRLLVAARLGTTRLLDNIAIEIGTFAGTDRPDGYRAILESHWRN

**Q.** How did the inhibition turn out when CC(=O)c1ccccc1OCCn1nnc(-c2ccc(C)cc2)n1 was run?
**A.** The inhibition was 0%.

**Q.** Which inhibition does the source give for CC1CCCC(NC(=O)CN2CCN(Cc3ccc(Cl)cc3)C2=O)C1C (stereo not given) here?
**A.** The inhibition was 7%.

**Q.** For O=C1c2ccccc2C(=O)N1C/C=C/CN1C(=O)c2ccccc2C1=O, which inhibition is on record?
**A.** The inhibition was 0%.

**Q.** Which inhibition does the source give for COc1ccccc1-n1c(=O)c2c3c(sc2n2c(SC(C)C)nnc12)CCC3 here?
**A.** Its inhibition is 1%.

**Q.** Cc1ccc(-n2c(C)cc3c2CCCC3=O)cc1 was tested. Which inhibition did it give?
**A.** The inhibition was 0%.

**Q.** How did the inhibition turn out when O=C(NC1CC1)c1cccc(Nc2ccc(-c3ccc4c(c3)OCCO4)nn2)c1 was run?
**A.** Its inhibition is 1%.

**Q.** With Cn1c(C(=O)NCC2CCCO2)cc2c(=O)[nH]c3ccccc3c21 (stereo not given) as the compound, how does the inhibition read?
**A.** Its inhibition is 8%.

**Q.** With Cn1c(C(=O)NCCCN2CCCCCC2)cc2c(=O)n(C)c3ccccc3c21 as the compound, how does the inhibition read?
**A.** The inhibition was 0%.

**Q.** With Nc1nc(N)nc(-c2ccccc2)n1 as the compound, how does the inhibition read?
**A.** Its inhibition is 0%.

**Q.** CC(C)(CO)NC(=O)CCCOc1ccc(Cl)cc1Cl was tested. Which inhibition did it give?
**A.** Its inhibition is 0%.

**Q.** With CN1CCC(=C2c3ccccc3C=Cc3ccccc32)CC1 as the compound, how does the inhibition read?
**A.** The inhibition was 0%.

**Q.** How did the inhibition turn out when O=C(Nc1ccc(N2CCCC2=O)cc1)c1cccc(F)c1 was run?
**A.** Its inhibition is 4%.

**Q.** Which inhibition does the source give for O=C(O)Cc1cc(I)c(Oc2ccc(O)c(I)c2)c(I)c1 here?
**A.** The inhibition was 0%.

**Q.** NC(=O)c1sc2nc3c(c(-c4ccco4)c2c1N)CCC3 was tested. Which inhibition did it give?
**A.** The inhibition was 0%.

**Q.** With O=C(OCC(=O)c1cccs1)C1=COCCO1 as the compound, how does the inhibition read?
**A.** The inhibition was 0%.

**Q.** COc1ccccc1-c1nnc(SCc2ccccn2)n1C was tested. Which inhibition did it give?
**A.** The inhibition was 0%.

**Q.** With C=CCOc1nc(N2CCCC2)nc(N2CCCC2)n1 as the compound, how does the inhibition read?
**A.** Its inhibition is 5%.

**Q.** For CC(=O)O[C@@]12CO[C@@H]1C[C@H](O)[C@@]1(C)C(=O)[C@H](O)C3=C(C)[C@@H](OC(=O)[C@H](O)[C@@H](NC(=O)OC(C)(C)C)c4ccccc4)C[C@](O)([C@@H](OC(=O)c4ccccc4)[C@H]21)C3(C)C, which inhibition is on record?
**A.** Its inhibition is 0%.

**Q.** Cc1sc2c(c1C)CN(C1CC(C)(C)NC(C)(C)C1)CN2C(=O)c1ccco1 was tested. Which inhibition did it give?
**A.** Its inhibition is 7%.

**Q.** Which inhibition does the source give for Cc1cn([C@H]2C=C[C@@H](CO)O2)c(=O)[nH]c1=O here?
**A.** Its inhibition is 0%.

**Q.** For COc1nnc(-c2ccc(C)c(S(=O)(=O)NCCO)c2)c2ccccc12, which inhibition is on record?
**A.** Its inhibition is 3%.

**Q.** How did the inhibition turn out when Cc1ccc(N=Cc2ccc[nH]2)c(O)c1 was run?
**A.** Its inhibition is 0%.

**Q.** For CC(=O)OC1CSc2nc3ccccc3n2C1 (stereo not given), which inhibition is on record?
**A.** Its inhibition is 0%.

**Q.** For CC(C)(C)OC(=O)N1CCOCCOCCN(C(=O)OC(C)(C)C)CCOCCOCC1, which inhibition is on record?
**A.** Its inhibition is 0%.

**Q.** How did the inhibition turn out when O=C(NCCN1CCCCCC1)c1ccc(N2CCCC2=O)cc1 was run?
**A.** Its inhibition is 1%.

**Q.** With C=CCn1c(N)c(C(=O)OC(C)(C)C)c2nc3ccccc3nc21 as the compound, how does the inhibition read?
**A.** The inhibition was 1%.

**Q.** Which inhibition does the source give for O=S(=O)(c1cccs1)N1CCN(C/C=C/c2ccccc2)CC1 here?
**A.** Its inhibition is 0%.

**Q.** With CN(C)S(=O)(=O)c1ccc(S(=O)(=O)N(Cc2ccco2)Cc2ccccc2Cl)cc1 as the compound, how does the inhibition read?
**A.** Its inhibition is 3%.

**Q.** CCOC(=O)CSc1nc2ccccc2n1CC(=O)N1CCN(c2ccccc2)CC1 was tested. Which inhibition did it give?
**A.** The inhibition was 0%.

**Q.** How did the inhibition turn out when COc1cc(Cl)c(C)cc1NC(=O)COC(=O)c1cnc(C)cn1 was run?
**A.** The inhibition was 0%.

**Q.** O=C(c1ccc(-c2cccc(C(F)(F)F)c2)o1)N1CCOCC1 was tested. Which inhibition did it give?
**A.** The inhibition was 0%.

**Q.** How did the inhibition turn out when COc1ccc2c(c1)C(=O)N(c1ccccc1OC)C(=O)C2 was run?
**A.** The inhibition was 0%.

**Q.** How did the inhibition turn out when O=C(CCn1nc(-c2ccccc2)ccc1=O)N1CCCC1 was run?
**A.** The inhibition was 0%.

**Q.** With COc1ccccc1CN1CC(C(=O)N2CCN(c3ccc(F)cc3)CC2)CC1=O (stereo not given) as the compound, how does the inhibition read?
**A.** Its inhibition is 0%.

**Q.** With Cc1c(C(=O)O)sc2ncn(C)c(=O)c12 as the compound, how does the inhibition read?
**A.** Its inhibition is 0%.

**Q.** With CC1(c2ccc(Cl)cc2)NC(=O)N(CC(=O)NC(=O)NCc2ccco2)C1=O (stereo not given) as the compound, how does the inhibition read?
**A.** Its inhibition is 1%.

**Q.** For O=C(CN1C(=O)c2ccccc2C1=O)Nc1ccccc1C(=O)N1CCCC1, which inhibition is on record?
**A.** Its inhibition is 1%.

**Q.** With Cc1ccccc1-n1c(=O)cc(NCc2ccc3c(c2)OCO3)[nH]c1=O as the compound, how does the inhibition read?
**A.** Its inhibition is 2%.

**Q.** Cc1nc2cccc(C(=O)NC3CCCCC3)c2o1 was tested. Which inhibition did it give?
**A.** Its inhibition is 0%.

**Q.** For Cc1ccc(S(=O)(=O)NCC2CCC(C(=O)NCCCN3CCOCC3)CC2)cc1 (stereo not given), which inhibition is on record?
**A.** The inhibition was 0%.
